Results: PubChem BioAssay AID1159580 (chemical genetic matrix, 2015)
Where “and” joins values, the source holds several entries; their conditions need not be identical. Equal entries are not always repeated. The whole screen tested about 5,500 compounds, of which about 2,000 (36%) were called active. Inconclusive results (about 18%) are left out. Rule as the data show it: active = normalized growth mostly below about 0.91 (no sharp cut-off); inconclusive = no clear call, values can overlap the other calls; inactive = mostly above about 0.92. Some of the results follow.

Experiment: chemical genetic growth profiling, strain panel (AID 1159580);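 also: tested at 20 µM; growth read once vehicle control cultures reached saturation at 30 °C; 1 = growth at the plate median or of vehicle wells; lower values mean less growth of the strain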
Settings: S. cerevisiae deletion strains, growth OD

Measured: normalized growth

CCCCOC(=O)c1ccccc1C(=O)OCCCC
inactive: locus YAL013W, strain DEP1, active compounds read low 0.988 | locus YAL021C, strain ccr4, active compounds read low 0.979 | locus YAL026C, strain drs2, active compounds read low 0.989 | locus YAL030W, strain snc1, active compounds read low 0.979 | locus YBL061C, strain skt5, active compounds read low 0.986 | locus YBR009C, strain hhf1, active compounds read low 0.968 | locus YBR021W, strain FUR4, active compounds read low 0.955 | locus YBR023C, strain chs3, active compounds read low 0.98 | locus YBR171W, strain sec66, active compounds read low 0.959 | locus YBR229C, strain ROT2, active compounds read low 0.981 | locus YBR231C, strain swc5, active compounds read low 0.983 | locus YBR279W, strain paf1, active compounds read low 0.994 | locus YCL011C, strain gbp2, active compounds read low 0.979 | locus YCL016C, strain dcc1, active compounds read low 0.985 | locus YCL029C, strain bik1, active compounds read low 0.976 | locus YCL061C, strain MRC1, active compounds read low 0.984 | locus YCL069W, strain vba3, active compounds read low 0.985 | locus YCR088W, strain abp1, active compounds read low 0.98 | locus YDL005C, strain med2, active compounds read low 0.97 | locus YDL035C, strain GPR1, active compounds read low 0.986 | locus YDL040C, strain nat1, active compounds read low 0.985 | locus YDL074C, strain BRE1, active compounds read low 0.984 | locus YDL101C, strain DUN1, active compounds read low 0.986 | locus YDL134C, strain PPH21, active compounds read low 0.988 | locus YDL185W, strain tfp1, active compounds read low 0.961 | locus YDL192W, strain arf1, active compounds read low 0.983 | locus YDR001C, strain nth1, active compounds read low 0.984 | locus YDR069C, strain doa4, active compounds read low 0.983 | locus YDR101C, strain arx1, active compounds read low 0.984 | locus YDR137W, strain rgp1, active compounds read low 0.905 | locus YDR150W, strain NUM1, active compounds read low 0.989 | locus YDR159W, strain sac3, active compounds read low 0.993 | locus YDR162C, strain NBP2, active compounds read low 0.976 | locus YDR195W, strain ref2 1.07 | locus YDR297W, strain sur2, active compounds read low 0.984 | locus YDR318W, strain mcm21, active compounds read low 0.979 | locus YDR334W, strain swr1, active compounds read low 0.991 | locus YDR335W, strain msn5, active compounds read low 0.992 | locus YDR388W, active compounds read low 0.961 | locus YDR392W, strain spt3, active compounds read low 0.941 | locus YDR502C, strain sam2, active compounds read low 0.977 | locus YEL003W, strain gim4, active compounds read low 0.987 | locus YEL037C, strain rad23, active compounds read low 0.992 | locus YEL061C, strain CIN8 (second series), active compounds read low 0.989 | locus YEL061C, strain CIN8, active compounds read low 0.992 | locus YER015W, strain faa2, active compounds read low 0.986 | locus YER016W, strain bim1, active compounds read low 0.986 | locus YER110C, active compounds read low 0.974 | locus YER111C, strain swi4, active compounds read low 0.999 | locus YER155C, strain BEM2 (second series), active compounds read low 0.968 | locus YER155C, strain BEM2, active compounds read low 0.98 | locus YER167W, strain BCK2, active compounds read low 0.981 | locus YFR010W, strain ubp6, active compounds read low 0.998 | locus YGL078C, strain dbp3, active compounds read low 0.982 | locus YGL086W, strain mad1, active compounds read low 0.98 | locus YGL167C, strain pmr1, active compounds read low 0.957 | locus YGL173C, strain kem1, active compounds read low 0.98 | locus YGL227W, strain vid30, active compounds read low 0.984 | locus YGL240W, strain doc1, active compounds read low 0.973 | locus YGL248W, strain PDE1, active compounds read low 0.976 | locus YGL253W, strain hxk2, active compounds read low 0.987 | locus YGR078C, strain PAC10, active compounds read low 0.981 | locus YGR135W, strain pre9, active compounds read low 0.988 | locus YGR229C, strain SMI1, active compounds read low 0.948 | locus YGR252W, strain gcn5, active compounds read low 0.992 | locus YHR013C, strain ard1, active compounds read low 1.03 | locus YHR027C, strain rpn1, active compounds read low 0.987 | locus YHR030C, strain SLT2, active compounds read low 0.969 | locus YHR079C, strain IRE1 (second series), active compounds read low 0.972 | locus YHR079C, strain IRE1, active compounds read low 0.962 | locus YHR094C, strain hxt1, active compounds read low 0.973 | locus YHR129C, strain ARP1, active compounds read low 0.996 | locus YHR142W, strain chs7, active compounds read low 0.944 | locus YHR200W, strain rpn10, active compounds read low 0.985 | locus YIL066C, strain RNR3, active compounds read low 0.972 | locus YIL073C, strain SPO22, active compounds read low 0.867 | locus YIL125W, strain kgd1, active compounds read low 0.988 | locus YIR030C, strain dcg1, active compounds read low 0.978 | locus YJL092W, strain hpr5, active compounds read low 0.98 | locus YJL095W, strain BCK1 (second series), active compounds read low 0.985 | locus YJL095W, strain BCK1, active compounds read low 0.979 and 0.96 | locus YJL115W, strain asf1, active compounds read low 0.988 | locus YJL129C, strain trk1, active compounds read low 0.886 | locus YJL134W, strain LCB3, active compounds read low 0.984 | locus YJL154C, strain vps35, active compounds read low 0.985 | locus YJL164C, strain tpk1, active compounds read low 0.961 | locus YJL166W, strain qcr8, active compounds read low 0.974 | locus YJL168C, strain set2, active compounds read low 0.985 | locus YJL187C, strain SWE1 (second series), active compounds read low 0.968 | locus YJL187C, strain SWE1, active compounds read low 0.983 | locus YJR043C, strain POL32, active compounds read low 0.982
